Source: PubChem (National Center for Advancing Translational Sciences (NCATS))
HepG2 tox – qHTS for Inhibitors of TGF-b: Cytotox Counterscreen. HepG2 CAGA-GFP viability, ATP luminescence, 18 h. Potency, µM (highest dose often 46.1 µM), for inactives: top-dose activity change, negative = cytotoxicity, actives largely listed as cytotoxic. 410,000 compounds, 0.76% hits. AID 588856, 2011; further: potency means the concentration at half of the fitted maximal effect
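CellTiter-Glo luminescence gave cytotoxicity after 18 hours at 37 degrees C. The cells were HepG2 CAGA-GFP in 1% FBS DMEM, stimulated with 500 pg/mL TGF-beta after compound addition. %Activity was normalised to no-cell wells (complete cell-killing) and DMSO (no toxicity), and curves were fitted and classified.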
S2 tox – Viability Counterscreen for Primary qHTS for Inhibitors of ATXN expression; 400,000 compounds, 0.49% hits; AID 651635, 2014; S2 cells (HEK-293 line with an ATXN2-luciferase reporter) viability, CellTiter-Fluor protease fluorescence, 24 h; Potency, µM (highest dose often 56.7 µM), hits mostly cytotoxic; further: potency means the concentration at half of the fitted maximal effect; nearly all actives have a fitted effect of over 40% in size
TGFb inhibitor – qHTS for Inhibitors of TGF-b. HepG2 CAGA-GFP TGF-b/SMAD3 reporter, GFP fluorescence, 18 h; TGF-beta stimulated, 500 pg/mL final. Potency, µM (highest dose often 46.1 µM), for inactives: at the highest dose activity, negative = inhibition, usual class: inhibitors. 410,000 compounds, 1.2% hits; further: potency means the concentration at half of the fitted maximal effect; on the % scale 0 is the no-effect control and ±100 the full control effect; nearly all actives have a fitted effect of over 65% in size
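HEPG2 CAGA-GFP cells (1000/well, DMEM with 1% FBS) were pre-incubated 2 h at 37 degrees C, given compound by pin tool, then stimulated with TGF-beta at 500 pg/mL final for 18 h before per-cell GFP fluorescence imaging.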
IL-1B inflam inh – qHTS for Inhibitors of Inflammasome Signaling: IL-1-beta AlphaLISA Primary Screen. THP-1 LPS/ATP IL-1B secretion, AlphaLISA, 16 h; stronger effect = lower value. 360,000 compounds, 4.7% hits. activity change, % at 57.5 µM; in the data active means activity change below about -50%; inconclusive means mostly about -30% to -49%; further: on the % scale 0 is the no-effect control and ±100 the full control effect
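Secreted IL-1B measured by AlphaLISA bead assay after 16 h compound exposure of THP-1 cells; compounds (final up to 57.5 uM) added 1 h before LPS (250 ng/mL) and ATP (1.25 mM) stimulation; lower signal means less secretion.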
ATXN2 expr inh – Primary qHTS for Inhibitors of ATXN expression; HEK-293 ATXN2-luciferase reporter, luminescence, 24 h; Potency, µM (series often up to 57 µM), for inactives: top-dose activity change, negative = inhibition, actives largely listed as inhibitors; 360,000 compounds, 0.72% hits; further: potency means the concentration at half of the fitted maximal effect; on the % scale 0 is the no-effect control and ±100 the full control effect; nearly all actives have a fitted effect of over 55% in size
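qHTS (up to 57 uM final) was run with 24 h compound exposure of reporter cells at 37 °C. Each well was multiplexed: SteadyGlo luminescence measured ATXN2-luciferase expression after a fluorogenic Gly-Phe-AFC viability readout (25 uM final).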
* marks the source's active call; other numbers are inactive results; i = inactive; ? = inconclusive; . = not tested or not shown; ! = a repeat was not active; [ ] = dose if it differs, or a comment. Rows were chosen to be rich in hits. Some 5.7% of all compounds tested hit in one or more screens of this group. Unless noted, the call rests on the fitted dose curve; in most records, active means well fitted curve in the direction sought with a large enough effect; inconclusive means small, poorly fitted or top-dose-only effect, or another doubt; inactive means no such curve, though single readings can be large; an effect the other way counts as inactive or inconclusive.

SMILES | HepG2 tox | S2 tox | TGFb inhibitor | IL-1B inflam inh | ATXN2 expr inh
CC(NC(=O)Oc1cccc2ccccc12)c1ccccc1 (configuration not stated) | -35% | i | 5% | 20 | -5%
C1=NCCc2c1[nH]c1ccccc21 | -36% | i | ? | 50 | ?
O=C(NCCSc1c(-c2ccc(F)cc2)[nH]c2ccccc12)c1ccc(S(=O)(=O)N2CCOCC2)cc1 | -31% | . | ? | . | .
CC(=O)C1C(N2CC2)CC2C3CC=C4CC(O)CCC4(C)C3CCC21C (configuration not stated) | -3% | 14µM* | -8% | -51* | 0%
CN(C)C(=O)Oc1ccnc2cc(Cl)ccc12 | 5% | i | 2% | -73* | -5%
Cc1cc(C)cc(N2C(=O)NC(=O)/C(=C\c3cccn3-c3ccc(Cl)cc3)C2=O)c1 | -31% | ? | ? | -112* | ?
NC(Cc1ccccc1)c1csc(Nc2ccccn2)n1 (configuration not stated) | -37% | ? | ? | -19 | -21%
CCc1ccc(-n2c(=O)c3sc4ccccc4c3n(CC(=O)NC3CCCC3)c2=O)cc1 | -2% | ? | 1% | . | 0%
Cc1ccc2c(c1)C(Cc1nc3ccccc3c(=O)n1-c1ccc(Br)cc1)C(=O)N2 (configuration not stated) | -17% | 25µM* | ? | . | 0%
COc1ccc(CNC(=O)Cn2c(=O)oc3cc(S(=O)(=O)N4CCCCCC4)ccc32)cc1 | -36% | . | -2% | . | .
Cc1ccccc1-c1nc(CS(=O)CC(=O)N2CCN(c3cc(Cl)ccc3C)CC2)c(C)o1 (configuration not stated) | -21% | i | ? | . | -25%
CCCCC/C(=N/O)c1c(C)[nH]c2ccccc12 | 0% | i | -20% | -62* | -2%
N=c1c2c(-c3ccccc3)c(-c3ccccc3)n(Cc3ccccc3)c2ncn1C1CCC(O)CC1 (configuration not stated) | . | . | . | . | 24µM*
OC(CNCCc1c[nH]c2ccccc12)c1ccccc1 (configuration not stated) | -1% | i | 11% | -57* | -21%
C[C@@H]1O[C@@H](O[C@H]2C[C@@H](O)[C@]3(CO)[C@H]4[C@H](O)C[C@]5(C)[C@@H](C6COC(=O)C6)CC[C@]5(O)[C@@H]4CC[C@]3(O)C2)[C@H](O)[C@H](O)[C@H]1O (some centres not stated) | -50% | ? | ? | 0 | 0.56µM*
COc1ccc(-n2nnnc2C(c2ccccc2)N2CCC3(CC2)C(=O)NCN3c2ccccc2)cc1 (configuration not stated) | 3% | ? | ? | -59* | -38%
O=C(C[n+]1ccn(CCCNP2(=O)C=C(c3ccccc3)OC(c3ccccc3)=C2)c1)c1ccccc1 | -24% | i | 1% | -55* | -14%
COc1cc(C(c2c(C)[nH]n(-c3ccccc3)c2=O)c2c(C)[nH]n(-c3ccccc3)c2=O)cc(OC)c1OC | -22% | i | ? | -78* | -21%
O=C(CI)c1ccc(Cl)cc1 | -5% | . | -2% | . | .
COc1ccc(N2C(=O)/C(=C/C=C/c3ccccc3[N+](=O)[O-])C(=O)NC2=S)cc1 | 4% | ? | 3% | -102* | 2%[11.3 µM]
Cc1ccc(NC(=O)Nc2cc3c(cc2N2CCCCC2)n(C)c(=O)n3C)cc1Cl | -9% | i | ? | . | -18%
OC(c1ccccc1)(c1ccc(Cl)cc1)C1CN2CCC1CC2 (configuration not stated) | -66% | i | 0% | -70* | -13%
COc1ccc(C(O)P(=O)(OC2CCCCC2)c2ccc(N(C)C)cc2)cc1OC (configuration not stated) | -2% | i | ? | -1 | 5%
COC(=O)C1=C(c2ccc(OC(F)(F)F)cc2)C[C@@H]2CC[C@H]1N2C(=O)NCc1cccc2ccccc12 | 5% | ? | ? | -71* | ?
Cc1ccc(S(=O)(=O)N(C)C[C@H]2Oc3cc(Br)ccc3S(=O)(=O)N([C@H](C)CO)C[C@H]2C)cc1 | -22% | ? | ? | -28 | ?
